CHT block: inhibits the human high affinity choline transporter | hit rate 0.86% among 310,000 | B-score at 10 µM | Q9GZV3 | CHT-expressing cells, membrane potential dye, choline response; hits give low values;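 active = B-score over 3 SD under the library average, and starting fluorescence ratio not unusually high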;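 note: choline stimulus applied at its EC90 after an EC20 pre-addition; B-score computed on integrated fluorescence ratio after choline addition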
Target sequence (Q9GZV3 whole entry, looked up): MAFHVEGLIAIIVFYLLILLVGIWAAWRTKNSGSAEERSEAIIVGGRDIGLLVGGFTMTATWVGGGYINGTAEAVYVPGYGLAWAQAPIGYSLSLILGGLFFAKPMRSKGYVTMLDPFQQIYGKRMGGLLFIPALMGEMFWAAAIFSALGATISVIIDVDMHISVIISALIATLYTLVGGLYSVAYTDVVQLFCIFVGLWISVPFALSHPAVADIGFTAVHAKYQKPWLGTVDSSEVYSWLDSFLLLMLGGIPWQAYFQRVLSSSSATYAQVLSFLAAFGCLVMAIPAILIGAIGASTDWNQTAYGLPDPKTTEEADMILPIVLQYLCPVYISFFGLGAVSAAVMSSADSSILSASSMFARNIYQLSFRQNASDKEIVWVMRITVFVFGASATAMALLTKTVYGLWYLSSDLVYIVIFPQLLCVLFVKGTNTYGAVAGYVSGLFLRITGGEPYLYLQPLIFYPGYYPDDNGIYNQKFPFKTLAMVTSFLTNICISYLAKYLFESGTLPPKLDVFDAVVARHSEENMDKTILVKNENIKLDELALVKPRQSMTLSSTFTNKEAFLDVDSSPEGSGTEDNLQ
Mot1-301 SUMO: blocks SUMOylation pathway, rescuing yeast Mot1-301 growth; S. cerevisiae Mot1-301 growth rescue, ATP luminescence, 38.5C; percent above DMSO median, 100 means doubled; hit rate 1% among 320,000; growth rescue, % at 18.8 µM;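 active = every valid replicate shows activation above 250% relative to neutral control wells; inactive = the rest, any valid replicate at or below 250%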
CHT PAM: allosterically activates the human high affinity choline transporter; Q9GZV3; CHT-expressing cells, membrane potential dye, choline EC20; hits give high values; LV-AA mutant CHT in HEK293 cells; B-score at 10 µM; hit rate 0.49% among 310,000; AID 488977;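 active = initial fluorescence not abnormally high and integrated response B-score, plate-corrected, over 3 SD above library mean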
A1 inh: inhibitors of the anti-apoptotic protein A1, read as caspase activation; MEF A1-2A-BIM cells, Caspase-Glo 3/7 luminescence, 3 h; percent of clofoctol response, vehicle zero; caspase activation, % (test concentration not listed); hit rate 0.066% among 330,000;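 active = over half of replicate activation scores above 10%, or exactly half above 10 with the replicate mean above 10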
NALP3 yeast inh: blocks the NALP3 inflammasome reconstituted in yeast. Yeast reconstituted NLRP3/ASC/caspase-1, beta-gal luminescence, 24 h. inhibition, % at 10 µM. hit rate 0.39% among 330,000. AID 2825;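 active = inhibition of 50% or more; inactive = inhibition below 50%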
NALP1 inh: inhibitors of NALP1 inflammasome in yeast; S. cerevisiae NALP1/ASC/caspase-1 growth, X-gal OD620, 72 h; AID 2071; hit rate 0.61% among 280,000; inhibition, % at 10 µM; in the data active = inhibition mostly above about 24%, no sharp cut-off; inactive = mostly below about 32%
CHT act confirm: human CHT activation, confirmatory screen. shares compounds with CHT PAM. CHT-expressing cells, membrane potential dye fluorescence (FDSS); % of choline EC20–EC90 response window; HEK293 expressing CHT LV-AA mutant; choline added at its EC20. activation, % at 10 µM. hit rate 91% among 2,500;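 active = primary screen active, with duplicate mean activation above negative control mean plus 3 SD, cut at about 11% in these data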
HEK293 MP dye: counter-screen for CHT activators: effect in parental HEK293 cells | shares compounds with CHT PAM | membrane potential dye fluorescence (FDSS); measured after EC20 choline addition | ratio readout change at 10 µM, hits read low | hit rate 62% among 2,500 | AID 623908;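 active = duplicate-averaged ratio beyond 3 SD from buffer wells, up or down, though filed actives are nearly all decreases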
Of the large screens only hits and unclear results are named; the others gave an inactive call (follow-up assays come after a bar, where shown). In the library only some 3% were active in any assay of this set; here they are far more common.

CCOC(=O)c1oc2cc(O)cc(C)c2c(=O)c1-c1cscn1	none (no result: NALP1 inh)
COC(=O)c1cccc(NC(=O)/C=C/c2ccc([N+](=O)[O-])cc2)c1	none
CCCCN(CCCC)CC(O)COc1ccccc1Br (configuration not stated)	CHT PAM 6.7 | CHT act confirm 26 | HEK293 MP dye inactive
O=C1CN(C(=O)NCC(=O)N[C@@H](C(=O)O)c2ccccc2)c2ccccc2N1	none
COc1ccc(C(=O)NC(=S)Nc2ccc(CN3CCOCC3)cc2)cc1Cl	none
CN1CCN(Cc2nc3ccccc3c(=O)n2Cc2nc(-c3ccc4ccccc4c3)cs2)CC1	none (no result: NALP3 yeast inh)
Cc1cc(NCCCN(C)C)n2nc(-c3cccs3)cc2n1	CHT PAM 13 | CHT act confirm 39 | HEK293 MP dye -89
C=CCn1c(SCC(=O)Nc2ccc(N3CCOCC3)cc2)nc2ccccc2c1=O	none
COC(=O)C1CCN(C(=O)COC(=O)c2oc3ccc(OC)cc3c2C)CC1	none
CC(C)(C)c1ccc(C(=O)N2CCC(=O)N(C(COCc3ccccc3)Cc3ccccc3)CC2)cc1 (configuration not stated)	none | CHT act confirm inactive | HEK293 MP dye inactive
Oc1c(Br)cc(/C=N/n2c(-c3ccccc3)n[nH]c2=S)cc1Br	none
COC(=O)c1ccc[n+](CC(=O)c2ccc(Br)cc2)c1	none
COC1=C(Nc2ccccc2)C(=O)c2ccccc2C1=O	none | CHT act confirm 35 | HEK293 MP dye -58
CC(=O)c1ccc(NC(=O)CN2C(=O)NC(C)(c3ccc4c(c3)OCCO4)C2=O)cc1 (configuration not stated)	none (no result: CHT block, CHT PAM, NALP1 inh)
Cn1c(=O)c2c(nc(N3CCc4ccccc4C3)n2Cc2ccc(Br)cc2)n(C)c1=O	none | CHT act confirm 28 | HEK293 MP dye -26
CCOc1ccccc1C(=O)OCC(=O)Nc1nnc(-c2ccccc2)o1	none (no result: NALP1 inh)
COc1ncccc1-c1nnn(-c2ccc(Cl)nc2)n1	none | CHT act confirm 48.3 | HEK293 MP dye -40.8
O=C(c1ccc(Cl)c(S(=O)(=O)N2CCCCC2)c1)N1CCCC1	none
COc1cc2cc[n+](Cc3ccc([N+](=O)[O-])cc3)cc2cc1OC	CHT PAM 7.1 | CHT act confirm 71 | HEK293 MP dye -79
Cc1ccc(CN2CCSc3ccc(C(=O)NCc4cccnc4)cc32)cc1	CHT PAM 6.9 | CHT act confirm 29 | HEK293 MP dye inactive
CC(=O)c1ccc(OCCCC(=O)N2CCN(S(=O)(=O)c3ccc(C(C)C)cc3)CC2)cc1	none (no result: Mot1-301 SUMO, NALP1 inh)
CCN(CC)CCCNc1nc2ccccc2[nH]1	CHT PAM 7.8 (no result: NALP1 inh) | CHT act confirm 34.8 | HEK293 MP dye -34.5
CCOc1ccc(N(C)S(=O)(=O)c2ccc3[nH]cc(C(=O)NCC(OC)OC)c(=O)c3c2)cc1	none | CHT act confirm 21 | HEK293 MP dye inactive
O=C(COC(=O)c1ccccc1SCC(=O)N1CCCC1)NCc1ccccc1	none (no result: NALP1 inh)
Cc1cc(N2CCOCC2)n2cc(-c3ccc(F)cc3)nc2n1	none | CHT act confirm 31 | HEK293 MP dye -21
Cc1cc(NS(=O)(=O)c2ccc(NC(=O)c3cnc4scc(C)n4c3=O)cc2)nc(C)n1	CHT PAM 6.24 | CHT act confirm 32.7 | HEK293 MP dye -27.2
O=C(Cn1nnc(-c2ccccc2)n1)OCc1ccccc1	none
CC(C)CN(CC(C)C)CC(O)COc1ccccc1Br (configuration not stated)	none
